Bioassay records as filed in PubChem BioAssay.
Only some compounds are listed: those with a hit (about 21% of all), similar ones and a draw of the others.
ELG1 repair inh – blocks ELG1-dependent DNA repair in HEK293T cells. HEK293T ELG1-luciferase reporter, luminescence, 16 h; DNA damage induced by 5-fluorouridine. Potency, µM (doses to about 46.1 µM), for the others: at the top dose activity change, negative = inhibition, usual class: inhibitors. hit rate 2.3% among 330,000. AID 504467; further: potency means the concentration at half of the fitted maximal effect; nearly all actives have a fitted effect of over 55% in size
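Cells (2,000 per well) received 5-fluorouridine plus test compound or DMSO and were incubated 16 hr at 37 °C, 5% CO2. Luciferase activity was read by luminescence 30 min after ONE-Glo addition; signal suppression marked inhibition of damage-induced ELG1 function.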
RORgamma inh – ROR gamma (mouse) transcription inhibition | Drosophila S2 Gal4-RORgamma UAS-luciferase reporter, 20 h | P51450 | hit rate 5.4% among 310,000 | AID 2551 | Potency, µM (highest dose often 53.6 µM), for the others: at the highest dose activity change, negative = inhibition, most hits filed as inhibitors; further: potency means the concentration at half of the fitted maximal effect; nearly all actives have a fitted effect of over 60% in size
Target sequence (P51450 whole entry, looked up, the tested form may be a part): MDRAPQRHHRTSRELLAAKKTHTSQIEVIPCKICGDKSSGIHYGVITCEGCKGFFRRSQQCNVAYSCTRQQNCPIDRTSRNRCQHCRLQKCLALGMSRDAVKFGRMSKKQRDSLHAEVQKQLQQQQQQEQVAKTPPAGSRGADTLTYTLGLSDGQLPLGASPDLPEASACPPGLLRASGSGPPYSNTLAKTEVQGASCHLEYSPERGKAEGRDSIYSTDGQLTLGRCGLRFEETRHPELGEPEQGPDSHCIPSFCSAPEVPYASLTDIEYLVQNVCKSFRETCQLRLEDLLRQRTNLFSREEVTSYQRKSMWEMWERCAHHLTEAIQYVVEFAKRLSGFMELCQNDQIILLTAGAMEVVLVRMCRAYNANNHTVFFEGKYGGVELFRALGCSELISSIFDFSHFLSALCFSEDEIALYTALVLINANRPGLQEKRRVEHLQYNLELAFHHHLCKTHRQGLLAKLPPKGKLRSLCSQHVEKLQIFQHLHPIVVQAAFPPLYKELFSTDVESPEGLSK
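Using a luciferase readout, inhibitors were identified by reduced reporter activity in Drosophila cells coexpressing a copper-inducible Gal4–ROR gamma fusion and UAS-driven Photinus luciferase, incubated 20 hr after 700 uM copper sulfate.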
IL1B secr inh – inflammasome signaling inhibition, IL-1 beta readout. activity change, % at 57.5 µM. hit rate 4.7% among 360,000. THP-1 LPS/ATP IL-1B secretion, AlphaLISA, 16 h; hits give low values. AID 743279; in the data active means activity change below about -50%; inconclusive means mostly about -30% to -49%
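THP-1 cells pretreated 1 hr with compounds (up to 57.5 uM final), then stimulated with LPS (250 ng/mL final) plus ATP (1.25 mM final); secreted IL-1B measured by AlphaLISA after 16 hr, decreased signal indicating inhibition.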
TDP1 cell CPT – DT40-hTDP1 cell growth loss with CPT; Potency, µM (titrated, usually from 46.2 µM), for inactives: at the top dose activity change, negative = growth inhibition, most hits filed as inhibitors; chicken DT40 Tdp1-/-;hTDP1 cells + 20 nM CPT, ATP luminescence, 48 h; hit rate 12% among 420,000; further: potency means the concentration at half of the fitted maximal effect; nearly all actives have a fitted effect of over 55% in size
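Cell growth measured by CellTiter-Glo luminescence after a minimum 48 h, 37 C compound exposure with 20 nM CPT in Tdp1-knockout DT40 cells stably expressing hTDP1, seeded 400/well; qHTS titration format.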
TDP1 cell noCPT – qHTS for Inhibitors of human tyrosyl-DNA phosphodiesterase 1 (TDP1): qHTS in cells in absence of CPT; hit rate 15% among 420,000; DT40 Tdp1-/- hTDP1 cells, no CPT, ATP luminescence, 48 h; Potency, µM (doses to about 46.2 µM), inactives show top-dose activity change, negative = growth inhibition, most hits filed as inhibitors; further: potency means the concentration at half of the fitted maximal effect; nearly all actives have a fitted effect of over 55% in size
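Luminescent ATP content (CellTiter-Glo) served as the growth readout. Knockout chicken DT40 cells expressing human TDP1 were exposed to compounds without camptothecin for a minimum 48 hr at 37 °C.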
VP16 counter – Gal4-VP16 reporter inhibition counter-screen; Drosophila S2 Gal4-VP16 UAS-luciferase, luminescence, 20 h; Potency, µM (titrated, usually from 53.6 µM), for the others: at the top dose activity, negative = inhibition, hits mostly inhibitors; hit rate 3.5% among 310,000;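 further: Gal4-VP16 expression switched on by copper sulfate through the metallothionein promoter; potency means the concentration at half of the fitted maximal effect; nearly all actives have a fitted effect of over 50% in size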
The depositor's hits bear a star; ? = inconclusive; nt = no result given; [ ] = dose if it differs, or a comment. Unless noted, the call rests on the fitted dose curve; in most records, active means well fitted curve in the direction sought with a large enough effect; inconclusive means small, poorly fitted or top-dose-only effect, or another doubt; inactive means no such curve, though single readings can be large; an effect the other way counts as inactive or inconclusive. On the % scale 0 is the no-effect control and ±100 the full control effect.

SMILES	ELG1 repair inh	RORgamma inh	IL1B secr inh	TDP1 cell CPT	TDP1 cell noCPT	VP16 counter
COc1ccc(N=c2scc(-c3ccc(OC)cc3)n2CCO)cc1	-18%	?	?	21µM*	9.2µM*	-78%
Cc1ccc(C(=O)CCC(=O)N2CCN(C/C=C/c3ccccc3)CC2)cc1	nt	nt	4	?	21µM*	nt
CC(=O)Oc1cc(C(=O)OCC(=O)N2CCc3ccccc3C2)cc(OC(C)=O)c1OC(C)=O	?	nt	28	4.1µM*	5.2µM*	nt
Cc1ccc(CNC(=O)CN2CCN(Cc3ccc(F)cc3)C2=O)cc1	nt	nt	nt	-5%	-24%	nt
O=C(/C=C/c1ccccc1)c1cc(Br)ccc(=O)c1O	?	?	-59*	3.7µM*	4.6µM*	?
CCn1c(=O)c(CCC(=O)NCC2CCCO2)c(C)c2c(C)nn(-c3ccc(C)cc3)c21 (stereo unspecified)	-16%	2%	33	23µM*	?	-1%
Cc1ccc(Cl)cc1N1CCN(S(=O)(=O)c2cccc(S(=O)(=O)N3CCCC3)c2)CC1	-7%	5%	5	?	?	0%
CCCc1nc2ccc(Cl)cn2c1Cc1ccccc1OC	nt	nt	10	7.3µM*	12µM*	nt
CC(=Nc1ccccc1)C1=C(O)C(CC(C)C)NC1=O (stereo unspecified)	nt	nt	-23	-12%	-3%	nt
COCCNC(=O)C1CCCN(C(=O)c2ccc3c(c2)C(C)(C)CCC3(C)C)CC1 (stereo unspecified)	nt	nt	-5	13µM*	?	nt
CCOC(=O)C1(C)CCCCN1C(=O)c1cccnc1 (stereo unspecified)	nt	nt	36	4%	2%	nt
COc1ccc(F)cc1-c1cc(C(=O)NCc2ccc(F)cc2)[nH]n1	nt	nt	-3	?	-27%	nt
O=C(Nc1nccs1)C1CCN(S(=O)(=O)c2c(Cl)cccc2Cl)CC1	?	8.9µM*	-10	-26%	?	9%
Clc1nc(Nc2ccccc2)nc(Nc2ccccc2)n1	6%	-28%	-100*	-4%	-21%	?
CN1CC[C@]2(CCN3CCc4c(oc5ccccc45)[C@@H]3C2)N(C)C1=O	?	nt	25	?	18µM*	nt
COc1ccc(CNC(=O)/C=C/c2cc([N+](=O)[O-])ccc2OC(F)F)cc1OC	21µM*	-9%	-9	-29%	-26%	-3%
Cc1cccc(-c2nn3c(=O)cc(CN4CCN(S(=O)(=O)c5ccc(Cl)cc5)CC4)nc3s2)c1	nt	nt	nt	3%	16µM*	nt
CC(C1CC1)N(C(=O)c1ccccc1[N+](=O)[O-])c1ccccc1 (stereo unspecified)	?	-9%	-14	21µM*	8.2µM*	-9%
CC1(C)Cc2c(C#N)c(N3CCOCC3)nc(-c3ccccc3)c2CO1	?	?	-16	-18%	?	-6%
CCCN(CCC)C(=O)Cn1c(=O)c2ccccc2n2c(=S)sc(-c3ccccc3C)c12	-4%	-7%	21	10µM*	15µM*	-7%
O=C(Nc1ccc(OCC(=O)N2CCOCC2)cc1)c1ccccc1F	?	?	19	2%	-3%	?
CCCCS(=O)(=O)Nc1ccc(N2CCOCC2)c(S(=O)(=O)N2CCOCC2)c1	0%	-6%	2	-1%	-5%	-5%
COc1cc(CNc2ccc3[nH]c(=O)[nH]c3c2)ccc1OCc1ccccc1	?	21%	-15	?	?	3%
CCn1cc(/C=N/NC(=O)c2cc3c(ccc4ccccc43)o2)c2ccccc21	?	7.1µM*	?	?	?	?
O=C(NCCCN1CCCC1=O)c1ccc(Cl)c(S(=O)(=O)N2CCCCC2)c1	-3%	nt	5	-10%	4%	nt
SMILES	ELG1 repair inh	RORgamma inh	IL1B secr inh	TDP1 cell CPT	TDP1 cell noCPT	VP16 counter
COc1ccc(-c2cc(Cl)cc3c(=O)c4ccccc4n(C)c23)cc1F	-8%	14%	-12	18µM*	21µM*	-2%
Cc1cccc(C)c1NC(=O)C1c2ccccc2OCC(=O)N1Cc1ccccc1 (stereo unspecified)	nt	nt	27	-23%	?	nt
CN1CCN(c2ccc(Cl)cc2NC(=O)C2COc3ccccc3O2)CC1 (stereo unspecified)	?	0%	-4	?	29µM*	0%
O=C(COC(=O)CNC(=O)c1ccccc1)NCCCc1ccccc1	13%	nt	-2	-3%	3%	nt
c1ccc(C(c2ccccc2)N2CCN(C(c3ccccn3)c3nnnn3C3CCCC3)CC2)cc1 (stereo unspecified)	17%	2%	-7	2%	-7%	4%
O=C(Cc1ccccc1)Nc1ccc(CN2CCOCC2)cc1	?	-30%	-7	-5%	-7%	?
OCCNc1nc(Nc2ccc(Br)cc2)nc2ccccc12	?	8%	-101*	5.8µM*	6.5µM*	-17%
CCCNc1ccc(S(=O)(=O)N(C(C)C)C(C)C)cn1	3%	17%	10	-5%	?	9%
CCCC[C@@H]1C=C(C(=O)O)[C@H](c2ccc(C#N)cc2)N1S(=O)(=O)c1ccc(C)cc1	-10%	nt	24	19%	-4%	nt
CC(=O)Nc1cc[n+](C(C)C(=O)c2ccc(Br)cc2)cc1 (stereo unspecified)	0%	-7%	15	-22%	?	-2%
COc1ccccc1NC(=O)c1cc2c(CO)cnc(C)c2oc1=Nc1cccc(C(N)=O)c1	-16%	-4%	9	5.2µM*	1.8µM*	0%
Cc1cccc(NC(=O)/C(=C/c2cccc([N+](=O)[O-])c2)NC(=O)c2cccs2)c1	18%	-33%	-6	-46%	1.8µM*	?
Cc1onc(-c2ccccc2)c1C(=O)N/N=C/c1cc2c(cc1Br)OCO2	?	?	-14	?	26µM*	-10%
CC(C)C[C@@H](C(=O)NC1CC1)N1C(=O)N2CCc3c([nH]c4ccccc34)[C@@]2(C)C1=O	?	4%	9	?	?	5%
COc1cc(/C=C(\C#N)c2nc3ccccc3[nH]2)cc(Br)c1OCc1ccc(F)cc1	?	28%	2	?	?	-20%
